# Source: ChEMBL document CHEMBL1961873, “Compounds: GSK PKIS; Assays: Nanosyn kinase panel” (2012)
# Assays:
# [1] = target: Sphingosine kinase 1 (Homo sapiens) (UniProt Q9NYA1); conditions: at 1 µM;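 further: mean SPHK1 inhibition value reported from the GSK PKIS kinase panel screen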
# [2] = target: T1, Sphingosine kinase 2 (Homo sapiens) (UniProt Q9NRA0); conditions: at 0.1 µM
# T1 sequence (whole entry): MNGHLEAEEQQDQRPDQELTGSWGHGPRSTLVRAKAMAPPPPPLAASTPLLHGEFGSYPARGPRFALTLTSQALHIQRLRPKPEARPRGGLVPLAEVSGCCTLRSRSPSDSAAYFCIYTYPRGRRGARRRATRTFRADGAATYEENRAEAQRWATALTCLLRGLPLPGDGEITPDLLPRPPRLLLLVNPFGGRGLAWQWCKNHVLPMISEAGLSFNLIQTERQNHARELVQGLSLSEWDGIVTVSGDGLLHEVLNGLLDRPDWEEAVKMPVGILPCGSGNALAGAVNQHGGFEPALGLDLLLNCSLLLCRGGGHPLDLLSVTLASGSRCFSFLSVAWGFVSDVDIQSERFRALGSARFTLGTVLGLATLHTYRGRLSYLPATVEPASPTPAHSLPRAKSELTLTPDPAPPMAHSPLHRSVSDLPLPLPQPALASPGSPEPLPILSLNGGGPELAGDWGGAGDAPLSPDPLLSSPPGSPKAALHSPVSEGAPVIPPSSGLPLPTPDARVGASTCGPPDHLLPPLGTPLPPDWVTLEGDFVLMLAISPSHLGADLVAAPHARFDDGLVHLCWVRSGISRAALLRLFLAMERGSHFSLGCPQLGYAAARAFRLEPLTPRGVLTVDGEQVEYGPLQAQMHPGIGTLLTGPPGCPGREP
# [3] = target: T1, Sphingosine kinase 2 (Homo sapiens); conditions: at 1 µM
# [4] = target: Casein kinase II subunit alpha (Homo sapiens) (UniProt P68400); conditions: at 0.1 µM
# Sequence of Casein kinase II subunit alpha (Homo sapiens) (P68400 whole entry, looked up): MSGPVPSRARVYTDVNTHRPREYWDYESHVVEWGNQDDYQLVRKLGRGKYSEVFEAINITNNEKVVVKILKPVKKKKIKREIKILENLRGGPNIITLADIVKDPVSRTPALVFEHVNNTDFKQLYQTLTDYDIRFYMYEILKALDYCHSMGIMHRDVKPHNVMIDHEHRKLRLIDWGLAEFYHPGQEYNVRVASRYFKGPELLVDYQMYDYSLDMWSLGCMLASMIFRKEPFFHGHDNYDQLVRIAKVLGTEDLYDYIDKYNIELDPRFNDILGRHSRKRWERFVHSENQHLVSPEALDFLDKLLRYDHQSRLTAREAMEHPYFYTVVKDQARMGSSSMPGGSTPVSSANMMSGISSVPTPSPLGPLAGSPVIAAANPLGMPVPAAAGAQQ
# [5] = target: Casein kinase II subunit alpha (Homo sapiens) (UniProt P68400); conditions: at 1 µM
# [6] = target: T2, Inhibitor of nuclear factor kappa-B kinase subunit alpha (Homo sapiens) (UniProt O15111); conditions: at 0.1 µM
# T2 sequence (whole entry): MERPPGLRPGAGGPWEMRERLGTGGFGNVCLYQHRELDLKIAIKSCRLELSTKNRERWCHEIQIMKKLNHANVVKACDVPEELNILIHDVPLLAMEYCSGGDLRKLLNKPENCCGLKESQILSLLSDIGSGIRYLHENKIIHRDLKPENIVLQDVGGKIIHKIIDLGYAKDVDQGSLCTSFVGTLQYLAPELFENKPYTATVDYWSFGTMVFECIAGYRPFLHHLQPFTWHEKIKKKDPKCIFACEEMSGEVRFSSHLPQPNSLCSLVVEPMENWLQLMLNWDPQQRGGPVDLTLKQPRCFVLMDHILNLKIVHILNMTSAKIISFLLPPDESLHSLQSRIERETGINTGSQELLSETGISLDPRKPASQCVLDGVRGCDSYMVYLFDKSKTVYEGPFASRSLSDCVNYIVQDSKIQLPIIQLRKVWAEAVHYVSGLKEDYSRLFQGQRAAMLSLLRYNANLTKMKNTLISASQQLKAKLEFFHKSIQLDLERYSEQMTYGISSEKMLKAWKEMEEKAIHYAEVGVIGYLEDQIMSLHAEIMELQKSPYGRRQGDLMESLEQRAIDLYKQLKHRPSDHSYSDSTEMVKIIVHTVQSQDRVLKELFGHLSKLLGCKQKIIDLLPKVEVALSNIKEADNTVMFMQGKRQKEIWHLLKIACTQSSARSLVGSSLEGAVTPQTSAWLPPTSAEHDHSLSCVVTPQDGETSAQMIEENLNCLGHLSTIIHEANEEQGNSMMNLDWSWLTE
# [7] = target: T2, Inhibitor of nuclear factor kappa-B kinase subunit alpha (Homo sapiens); conditions: at 1 µM
# [8] = target: T3, Inhibitor of nuclear factor kappa-B kinase subunit beta (Homo sapiens) (UniProt O14920); conditions: at 0.1 µM
# T3 sequence (whole entry): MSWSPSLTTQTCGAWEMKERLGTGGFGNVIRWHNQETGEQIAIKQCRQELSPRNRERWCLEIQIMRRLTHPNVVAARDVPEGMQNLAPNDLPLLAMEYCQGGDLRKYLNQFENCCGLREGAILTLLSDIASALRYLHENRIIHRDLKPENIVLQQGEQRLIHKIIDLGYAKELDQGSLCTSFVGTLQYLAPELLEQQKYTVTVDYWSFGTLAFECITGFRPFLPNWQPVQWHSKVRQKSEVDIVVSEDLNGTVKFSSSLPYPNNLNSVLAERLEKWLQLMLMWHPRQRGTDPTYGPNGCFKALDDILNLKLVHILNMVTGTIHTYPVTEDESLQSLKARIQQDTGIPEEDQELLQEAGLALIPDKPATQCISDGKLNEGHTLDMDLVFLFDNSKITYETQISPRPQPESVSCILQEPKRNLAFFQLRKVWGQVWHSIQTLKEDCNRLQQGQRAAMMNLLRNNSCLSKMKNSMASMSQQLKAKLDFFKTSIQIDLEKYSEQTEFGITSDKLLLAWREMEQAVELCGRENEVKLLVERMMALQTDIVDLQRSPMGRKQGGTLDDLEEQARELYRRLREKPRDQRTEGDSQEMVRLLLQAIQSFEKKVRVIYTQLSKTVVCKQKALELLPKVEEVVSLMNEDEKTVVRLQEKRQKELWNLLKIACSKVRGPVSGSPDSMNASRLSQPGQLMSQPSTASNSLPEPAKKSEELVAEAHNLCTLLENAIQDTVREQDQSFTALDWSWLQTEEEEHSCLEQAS
# [9] = target: T3, Inhibitor of nuclear factor kappa-B kinase subunit beta (Homo sapiens); conditions: at 1 µM
# [10] = target: T4, Inhibitor of nuclear factor kappa-B kinase subunit epsilon (Homo sapiens) (UniProt Q14164); conditions: at 0.1 µM
# T4 sequence (whole entry): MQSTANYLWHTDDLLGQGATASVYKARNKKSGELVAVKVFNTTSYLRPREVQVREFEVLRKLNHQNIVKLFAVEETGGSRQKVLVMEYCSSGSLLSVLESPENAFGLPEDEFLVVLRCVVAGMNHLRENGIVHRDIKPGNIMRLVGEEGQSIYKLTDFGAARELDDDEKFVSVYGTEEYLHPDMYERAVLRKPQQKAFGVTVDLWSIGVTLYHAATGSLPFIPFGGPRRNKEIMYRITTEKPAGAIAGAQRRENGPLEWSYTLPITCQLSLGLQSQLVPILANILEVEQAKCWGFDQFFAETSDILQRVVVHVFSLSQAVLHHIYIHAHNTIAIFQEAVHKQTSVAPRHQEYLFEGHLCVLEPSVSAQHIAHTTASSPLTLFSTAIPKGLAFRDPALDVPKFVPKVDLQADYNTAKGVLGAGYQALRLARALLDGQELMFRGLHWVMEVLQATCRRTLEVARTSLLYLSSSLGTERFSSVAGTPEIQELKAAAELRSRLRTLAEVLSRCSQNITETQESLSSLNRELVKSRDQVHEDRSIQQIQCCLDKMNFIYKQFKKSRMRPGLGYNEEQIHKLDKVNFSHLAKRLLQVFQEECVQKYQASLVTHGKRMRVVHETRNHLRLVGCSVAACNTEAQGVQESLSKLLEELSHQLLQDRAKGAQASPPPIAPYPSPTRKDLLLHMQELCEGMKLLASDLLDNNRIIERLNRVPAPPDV
# [11] = target: T4, Inhibitor of nuclear factor kappa-B kinase subunit epsilon (Homo sapiens); conditions: at 1 µM
# [12] = target: T5, Serine/threonine-protein kinase Nek1 (Homo sapiens) (UniProt Q96PY6); conditions: at 0.1 µM
# T5 sequence (whole entry): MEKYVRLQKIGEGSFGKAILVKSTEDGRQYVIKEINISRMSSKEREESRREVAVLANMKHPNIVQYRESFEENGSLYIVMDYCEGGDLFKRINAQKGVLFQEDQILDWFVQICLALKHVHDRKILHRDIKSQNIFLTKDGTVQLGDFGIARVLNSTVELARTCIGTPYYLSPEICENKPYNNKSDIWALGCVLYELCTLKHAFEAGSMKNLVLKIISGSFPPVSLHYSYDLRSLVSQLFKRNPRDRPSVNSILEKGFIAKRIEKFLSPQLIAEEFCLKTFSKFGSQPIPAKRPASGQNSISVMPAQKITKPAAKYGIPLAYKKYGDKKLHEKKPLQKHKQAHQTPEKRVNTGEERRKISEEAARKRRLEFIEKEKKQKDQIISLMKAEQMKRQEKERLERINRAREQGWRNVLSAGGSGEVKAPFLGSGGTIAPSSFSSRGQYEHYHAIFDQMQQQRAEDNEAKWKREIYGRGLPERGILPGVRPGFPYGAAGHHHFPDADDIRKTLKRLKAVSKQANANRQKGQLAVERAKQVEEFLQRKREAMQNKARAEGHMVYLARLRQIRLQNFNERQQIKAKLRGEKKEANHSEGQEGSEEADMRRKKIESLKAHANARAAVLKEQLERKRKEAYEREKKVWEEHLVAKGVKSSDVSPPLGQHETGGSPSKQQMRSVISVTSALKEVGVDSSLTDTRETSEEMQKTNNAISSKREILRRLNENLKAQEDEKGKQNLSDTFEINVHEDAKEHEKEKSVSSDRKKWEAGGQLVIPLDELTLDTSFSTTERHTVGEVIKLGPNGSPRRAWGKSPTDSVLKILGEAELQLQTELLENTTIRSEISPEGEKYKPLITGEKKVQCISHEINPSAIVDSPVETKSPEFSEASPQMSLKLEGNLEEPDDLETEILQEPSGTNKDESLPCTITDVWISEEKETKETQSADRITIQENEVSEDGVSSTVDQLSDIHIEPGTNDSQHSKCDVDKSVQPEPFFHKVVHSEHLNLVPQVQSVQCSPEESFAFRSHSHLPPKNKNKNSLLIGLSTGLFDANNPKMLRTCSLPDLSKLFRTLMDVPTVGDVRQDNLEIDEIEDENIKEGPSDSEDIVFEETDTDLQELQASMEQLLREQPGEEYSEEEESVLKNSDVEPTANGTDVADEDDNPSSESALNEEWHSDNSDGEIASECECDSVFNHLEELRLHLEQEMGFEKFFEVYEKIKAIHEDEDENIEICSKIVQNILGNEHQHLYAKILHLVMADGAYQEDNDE
# [13] = target: T5, Serine/threonine-protein kinase Nek1 (Homo sapiens); conditions: at 1 µM
# [14] = target: T6, Serine/threonine-protein kinase Nek2 (Homo sapiens) (UniProt P51955); conditions: at 0.1 µM
# T6 sequence (whole entry): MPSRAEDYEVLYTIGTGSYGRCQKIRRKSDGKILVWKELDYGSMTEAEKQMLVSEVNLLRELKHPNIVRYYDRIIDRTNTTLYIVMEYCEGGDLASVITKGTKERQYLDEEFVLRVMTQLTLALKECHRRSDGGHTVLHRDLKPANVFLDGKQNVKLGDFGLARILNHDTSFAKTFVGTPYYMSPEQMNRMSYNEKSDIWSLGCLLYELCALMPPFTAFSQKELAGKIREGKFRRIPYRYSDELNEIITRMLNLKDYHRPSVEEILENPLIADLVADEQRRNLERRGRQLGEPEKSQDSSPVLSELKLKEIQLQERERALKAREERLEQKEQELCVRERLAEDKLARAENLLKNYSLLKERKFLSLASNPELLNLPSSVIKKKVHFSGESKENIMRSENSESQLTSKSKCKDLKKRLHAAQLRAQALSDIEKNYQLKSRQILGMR
# [15] = target: T6, Serine/threonine-protein kinase Nek2 (Homo sapiens); conditions: at 1 µM
# [16] = target: Serine/threonine-protein kinase Nek6 (Homo sapiens) (UniProt Q9HC98); conditions: at 0.1 µM
# Sequence of Serine/threonine-protein kinase Nek6 (Homo sapiens) (Q9HC98 whole entry): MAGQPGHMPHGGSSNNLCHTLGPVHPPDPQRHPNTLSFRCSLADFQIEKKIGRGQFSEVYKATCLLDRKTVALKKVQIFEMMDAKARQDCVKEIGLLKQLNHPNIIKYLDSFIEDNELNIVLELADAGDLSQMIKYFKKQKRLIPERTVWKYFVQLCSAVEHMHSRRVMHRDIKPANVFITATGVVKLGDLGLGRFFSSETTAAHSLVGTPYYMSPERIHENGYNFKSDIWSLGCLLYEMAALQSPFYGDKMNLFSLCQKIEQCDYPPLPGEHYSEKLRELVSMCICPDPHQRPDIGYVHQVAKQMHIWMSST
# [17] = target: Serine/threonine-protein kinase Nek6 (Homo sapiens) (UniProt Q9HC98); conditions: at 1 µM
# [18] = target: Serine/threonine-protein kinase Nek7 (Homo sapiens) (UniProt Q8TDX7); conditions: at 0.1 µM
# Sequence of Serine/threonine-protein kinase Nek7 (Homo sapiens) (Q8TDX7 whole entry, looked up): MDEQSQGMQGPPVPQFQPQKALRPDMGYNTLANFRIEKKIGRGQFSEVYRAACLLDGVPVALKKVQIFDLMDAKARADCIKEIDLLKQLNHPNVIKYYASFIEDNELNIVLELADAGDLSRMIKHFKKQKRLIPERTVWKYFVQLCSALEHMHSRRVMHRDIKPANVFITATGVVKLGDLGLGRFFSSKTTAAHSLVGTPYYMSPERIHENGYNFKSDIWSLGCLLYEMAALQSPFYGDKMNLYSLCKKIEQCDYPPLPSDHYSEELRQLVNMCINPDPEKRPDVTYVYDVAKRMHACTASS
# [19] = target: Serine/threonine-protein kinase Nek7 (Homo sapiens) (UniProt Q8TDX7); conditions: at 1 µM
# [20] = target: T7, Serine/threonine-protein kinase Nek9 (Homo sapiens) (UniProt Q8TD19); conditions: at 0.1 µM;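 further: reported value is the mean percent inhibition of NEK9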
# T7 sequence (whole entry): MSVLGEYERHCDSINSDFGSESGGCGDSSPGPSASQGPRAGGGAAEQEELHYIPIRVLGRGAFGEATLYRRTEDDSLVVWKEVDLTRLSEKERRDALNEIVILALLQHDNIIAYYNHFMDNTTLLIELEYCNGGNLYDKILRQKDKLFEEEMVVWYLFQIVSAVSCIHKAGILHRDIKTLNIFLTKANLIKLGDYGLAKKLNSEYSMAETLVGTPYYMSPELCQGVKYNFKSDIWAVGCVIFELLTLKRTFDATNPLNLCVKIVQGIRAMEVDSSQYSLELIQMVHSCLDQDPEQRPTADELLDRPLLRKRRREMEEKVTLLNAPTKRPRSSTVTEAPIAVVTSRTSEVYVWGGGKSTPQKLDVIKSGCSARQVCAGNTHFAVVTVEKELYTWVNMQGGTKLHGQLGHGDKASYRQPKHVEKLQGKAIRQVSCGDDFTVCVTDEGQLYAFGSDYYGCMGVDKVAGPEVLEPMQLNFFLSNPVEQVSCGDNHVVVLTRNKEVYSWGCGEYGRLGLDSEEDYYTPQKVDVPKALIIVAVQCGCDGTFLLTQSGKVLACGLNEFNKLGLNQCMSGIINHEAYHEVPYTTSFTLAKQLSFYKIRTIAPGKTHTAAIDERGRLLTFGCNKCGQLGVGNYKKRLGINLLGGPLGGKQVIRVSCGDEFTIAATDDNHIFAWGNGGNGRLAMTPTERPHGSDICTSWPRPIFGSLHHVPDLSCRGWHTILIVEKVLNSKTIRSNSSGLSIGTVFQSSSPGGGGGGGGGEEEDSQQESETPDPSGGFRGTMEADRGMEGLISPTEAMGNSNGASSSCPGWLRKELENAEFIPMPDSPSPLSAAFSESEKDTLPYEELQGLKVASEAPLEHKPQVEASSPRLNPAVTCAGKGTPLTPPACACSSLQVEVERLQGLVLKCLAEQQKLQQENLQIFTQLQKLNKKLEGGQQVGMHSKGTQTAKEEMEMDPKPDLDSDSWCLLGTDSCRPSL
# Sequence of Sphingosine kinase 1 (Homo sapiens) (Q9NYA1 whole entry): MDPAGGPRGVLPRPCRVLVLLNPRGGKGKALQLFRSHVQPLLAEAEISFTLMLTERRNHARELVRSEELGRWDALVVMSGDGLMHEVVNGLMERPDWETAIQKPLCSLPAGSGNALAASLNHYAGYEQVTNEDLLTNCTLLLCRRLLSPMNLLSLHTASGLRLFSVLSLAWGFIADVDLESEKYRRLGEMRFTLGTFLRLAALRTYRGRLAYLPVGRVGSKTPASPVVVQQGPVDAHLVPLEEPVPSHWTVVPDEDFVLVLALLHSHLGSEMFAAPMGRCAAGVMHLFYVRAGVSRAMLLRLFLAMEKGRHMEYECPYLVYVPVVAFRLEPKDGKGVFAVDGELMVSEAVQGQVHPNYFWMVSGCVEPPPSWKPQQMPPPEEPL
SMILES,inhibition [1],inhibition [2],inhibition [3],inhibition [4],inhibition [5],inhibition [6],inhibition [7],inhibition [8],inhibition [9],inhibition [10],inhibition [11],inhibition [12],inhibition [13],inhibition [14],inhibition [15],inhibition [16],inhibition [17],inhibition [18],inhibition [19],inhibition [20]
O=C1Nc2ccc(-c3cccnc3)cc2C1=Cc1cc(Br)c(O)c(Br)c1,-0.37%,0.41%,-1.79%,4.96%,14.5%,5.26%,7.66%,4.92%,2.14%,3.51%,92.1%,2.32%,0.46%,4.11%,2.79%,4.82%,0.55%,5.27%,4.87%,6.61%
Cc1cc(O)cc(C)c1/C=C/c1cncc(C(=O)N(C)C)c1,-0.49%,-0.12%,0.05%,4.25%,5.95%,5.21%,9.29%,6.05%,2.23%,2.77%,2.2%,2.11%,5.18%,2.6%,3.87%,2.43%,0.38%,3.87%,4.65%,11.4%
